# From PubChem BioAssay (NCATS)
# Unmarked numbers belong to inactive results. Records with an inconclusive call do not appear. Entries that show only a call come without a potency. Activity calls are given as the source filed them. Unless noted, calls come from the whole dose curve; as a rule, active = well fitted curve in the direction sought with a large enough effect; inconclusive = small, poorly fitted or top-dose-only effect, or another doubt; inactive = no such curve, though single readings can be large; an effect the other way counts as inactive or inconclusive.
# Tests used:
# [1] = target: Cytochrome P450 2D6 (Homo sapiens) (UniProt P10635); assay: qHTS Assay for Inhibitors and Substrates of Cytochrome P450 2D6 (AID 891); note: nearly all actives have a fitted effect of over 60% in size; note: potency is the fitted concentration of half-maximal effect
# How it was run: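 Human CYP2D6 (5 nM) with 30 uM Luciferin-ME EGE (at Km) in 100 mM KPO4, compound preincubated 10 min, then NADPH regeneration system for 60 min at room temperature. Luciferin read by luminescence; normalized to 1.43 uM quinidine.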
# [2] = target: Dual specificity protein kinase CLK4 (Homo sapiens) (UniProt Q9HAZ1); assay: qHTS Assay for Inhibitors of CDC-like Kinase 4 (Kinase-Glo Assay) (AID 1770); note: series mostly up to about 67 µM; nearly all actives have a fitted effect of over 65% in size
# How it was run: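 Substrate mix (RS peptide 100 uM, ATP 1 uM) dispensed, compound pinned in, then Clk4 added to 25 nM final. Incubated 4.5 h at RT; Kinase-Glo reagent added, luminescence read after 5 min.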
# [3] = target: Dual specificity protein kinase CLK4 (Homo sapiens) (UniProt Q9HAZ1); assay: qHTS Assay for Inhibitors of CDC-like Kinase 4 (ADP-Glo Assay) (AID 1771); note: nearly all actives have a fitted effect of over 70% in size
# How it was run: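 Clk4 (25 nM) was incubated 1 hr at room temperature with 100 uM RS repeat peptide and 1 uM ATP in buffer with 2 mM MgCl2, 0.5 mM EGTA, 2.5 mM DTT. ADP formed was quantified by ADP-Glo luminescence.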
# [4] = target: Dual specificity protein kinase CLK4 (Homo sapiens) (UniProt Q9HAZ1); assay: qHTS Assay for Inhibitors of CDC-like Kinase 4 (ADP-FP Assay) (AID 1795);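 note: recombinant human CLK4 phosphorylating RS repeat peptide at 1 µM ATP; series mostly up to about 50 µM; nearly all actives have a fitted effect of over 60% in size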
# How it was run: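 Clk4 6.25 nM; RS peptide 100 uM; ATP 1 uM; 25 mM Tris pH 7.5, 10 mM MgCl2; 1 h reaction. ADP detected via antibody/orange tracer FP displacement; TG003 positive control.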
# [5] = target: DNA dC->dU-editing enzyme APOBEC-3G (Homo sapiens) (UniProt Q9HC16); assay: qHTS for inhibitors of Vif-A3G interactions: Validation (AID 588379)
# How it was run: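 HeLa cells stably expressing Vif and A3G-eYFP, 700 cells/well, incubated overnight at 37 deg C, then exposed to compound overnight at 37 deg C. Inhibition of Vif-mediated degradation read as increased yellow fluorescence (Ex 488/Em 500-530) by laser-scanning cytometry.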
# [6] = target: DNA repair nuclease/redox regulator APEX1 (Homo sapiens) (UniProt P27695); assay: qHTS Validation Assay for Inhibitors of the Human Apurinic/apyrimidinic Endonuclease 1 (APE1) (AID 1705;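 note: TAMRA fluorescence gain over two minutes as APE1 cuts a quenched THF abasic duplex; series mostly up to about 57 µM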)
# How it was run: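 qHTS, 1536-well. APE1 + cpd 15 min RT → 50 nM TAMRA/BHQ-2 THF-abasic dsDNA substrate → kinetic fluorescence, 3 reads/60 s; delta(read3−read1) = reaction progress. No-enzyme buffer = negative control.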
# [7] = qHTS for differential inhibitors of proliferation of Plasmodium falciparum line Dd2 (AID 1882); details: Potency: Plasmodium falciparum Dd2 proliferation inhibition; note: nearly all actives have a fitted effect of over 65% in size; note: potency is the fitted concentration of half-maximal effect
# How it was run: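 SYBR Green I DNA fluorescence read-out, ex 485/em 535 nm. Signals were normalized to 0.29 uM artemisinin and DMSO wells, then corrected using vehicle-only plates flanking each stack. Parasite growth ran 72 h in erythrocytes before lysis.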
# [8] = target: ATP-dependent DNA helicase Q1 (Homo sapiens) (UniProt P46063); assay: qHTS Validation Assay for Inhibitors of RecQ-Like Dna Helicase 1 (RECQ1) (AID 2353)
# How it was run: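 50 nM RECQ1T1 preincubated 15 min with compound in Tris pH 8.0 buffer with MgCl2, DTT, Tween-20 and 2.5 ug/ml poly(dI-dC); started with 200 nM TAMRA/BHQ-2 forked duplex and 2 mM ATP. Unwinding read as fluorescence (525/598 nm), two reads 2 h apart.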
# [9] = Quantitative high throughput screen for delayed death inhibitors of the malarial parasite plastid, 96 hour incubation (AID 488745); note: nearly all actives have a fitted effect of over 70% in size; note: potency is the fitted concentration of half-maximal effect
# How it was run: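 P. falciparum carrying an integrated firefly luciferase reporter, grown in erythrocytes (2% hematocrit, 0.1% parasitemia final) in RPMI 1640/0.5% Albumax, was exposed to compound for 96 h (two generations) at 37 C, 5% CO2. Luminescence decrease indicated growth inhibition.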
# [10] = target: M-phase phosphoprotein 8 (Homo sapiens) (UniProt Q99549); assay: qHTS Validation Assay for Inhibitors for MPP8 Chromodomain Interactions with Methylated Histone Tails (AID 488949); note: nearly all actives have a fitted effect of over 55% in size; note: potency is the fitted concentration of half-maximal effect
# How it was run: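 50 nM MPP8 + 50 nM b-H3K9me3 peptide, PBS pH 7.4/0.01% Tween-20, 30 min RT; + cpd 30 min RT; + AlphaScreen donor/Ni-chelate acceptor beads 10 ug/mL final, 30 min dark; luminescence read.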
# [11] = target: Transient receptor potential cation channel subfamily V member 1 (Homo sapiens) (UniProt Q8NER1); assay: HTS Assay for Compounds that Act as Enhancers of the Vanilloid Receptor 1 (AID 488979)
# How it was run: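 TRPV1 cells loaded with Fluo-8 calcium dye; compound added and Ca2+ signal (ex 480/em 520 nm) followed 3 min, then capsaicin at EC20 added and read 2 more min to detect enhancement.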
# [12] = target: Thyrotropin receptor (Homo sapiens) (UniProt P16473); assay: qHTS Assay for Antagonists of the Thyroid Stimulating Hormone Receptor (AID 488980); note: series mostly up to about 58 µM
# How it was run: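 Readout is cAMP by HTRF competition between cellular cAMP and cAMP-d2 for a cryptate-labelled antibody. Antagonism was assessed in TSHR-transfected HEK293 cells stimulated with 4 nM TSH (EC80, final) in the presence of RO 20-1724.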
# [13] = target: Thyrotropin-releasing hormone receptor (Homo sapiens) (UniProt P34981); assay: qHTS for Small Molecule Agonists and Allosteric Enhancers of Human TRH Receptor: Validation Screen for Agonists (AID 493127;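 active = calcium activation more than 3 SD above the typical response in the agonist read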;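 note: intracellular calcium rise by fluo-8 fluorescence before TRH EC20 addition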); details: TRH receptor agonist cell assay; at 2 µM; hits give high values
# How it was run: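 TRHR-expressing cells were plated overnight in serum-containing medium, then loaded with fluo-8 calcium dye at room temperature for 30 min–1.5 h. After a 10 s baseline, compound was pin-transferred and calcium fluorescence (ex 480/em 530) read kinetically for agonist response.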
# [14] = target: Cytochrome P450 2C19 (Homo sapiens) (UniProt P33261); assay: qHTS Assay for Inhibitors and Substrates of Cytochrome P450 2C19 (AID 899); note: nearly all actives have a fitted effect of over 60% in size
# How it was run: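 Signal comes from luciferase acting on luciferin released by CYP2C19-mediated hydroxylation of Luciferin-H EGE, 10uM (KM). Assay mix: 5nM enzyme, 50mM KPO4; 60 min at 37C with NADPH regeneration. Data normalized against 57uM ketoconazole.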
# [15] = target: Cytochrome P450 2C9 (Homo sapiens) (UniProt P11712); assay: qHTS Assay for Inhibitors and Substrates of Cytochrome P450 2C9 (AID 883); note: nearly all actives have a fitted effect of over 60% in size
# How it was run: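 Signal: luciferase luminescence reporting luciferin produced by CYP2C9. Conditions: 10nM enzyme, Luciferin-H 100uM at KM, 25mM KPO4, 37C, 60 min NADPH-driven reaction. Reference: 57uM sulphaphenazole as 100% inhibition.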
# [16] = qHTS for differential inhibitors of proliferation of Plasmodium falciparum line 7G8 (AID 1815);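 note: potency is the fitted concentration of half-maximal effect; parasite growth measured after three days of incubation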
# [17] = qHTS for differential inhibitors of proliferation of Plasmodium falciparum line GB4 (AID 1816); details: Potency: Plasmodium falciparum GB4 proliferation inhibition;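 note: potency is the fitted concentration of half-maximal effect; parasite growth measured after 72 h incubation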
# [18] = qHTS for differential inhibitors of proliferation of Plasmodium falciparum line 3D7 (AID 1876); note: potency is the fitted concentration of half-maximal effect
# Chain of Thyrotropin-releasing hormone receptor (Homo sapiens) (P34981 whole entry, looked up): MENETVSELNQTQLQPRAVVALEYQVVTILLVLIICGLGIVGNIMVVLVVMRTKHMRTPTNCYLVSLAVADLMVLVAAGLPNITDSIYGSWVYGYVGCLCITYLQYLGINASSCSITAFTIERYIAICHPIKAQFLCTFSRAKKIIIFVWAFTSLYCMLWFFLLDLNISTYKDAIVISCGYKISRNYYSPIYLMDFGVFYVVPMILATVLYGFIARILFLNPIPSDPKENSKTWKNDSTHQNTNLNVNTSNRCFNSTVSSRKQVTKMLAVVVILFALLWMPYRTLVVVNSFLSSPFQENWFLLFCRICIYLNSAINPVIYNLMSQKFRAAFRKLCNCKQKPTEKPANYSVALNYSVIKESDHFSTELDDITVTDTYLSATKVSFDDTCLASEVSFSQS
# Chain of Thyrotropin receptor (Homo sapiens) (P16473 whole entry, looked up): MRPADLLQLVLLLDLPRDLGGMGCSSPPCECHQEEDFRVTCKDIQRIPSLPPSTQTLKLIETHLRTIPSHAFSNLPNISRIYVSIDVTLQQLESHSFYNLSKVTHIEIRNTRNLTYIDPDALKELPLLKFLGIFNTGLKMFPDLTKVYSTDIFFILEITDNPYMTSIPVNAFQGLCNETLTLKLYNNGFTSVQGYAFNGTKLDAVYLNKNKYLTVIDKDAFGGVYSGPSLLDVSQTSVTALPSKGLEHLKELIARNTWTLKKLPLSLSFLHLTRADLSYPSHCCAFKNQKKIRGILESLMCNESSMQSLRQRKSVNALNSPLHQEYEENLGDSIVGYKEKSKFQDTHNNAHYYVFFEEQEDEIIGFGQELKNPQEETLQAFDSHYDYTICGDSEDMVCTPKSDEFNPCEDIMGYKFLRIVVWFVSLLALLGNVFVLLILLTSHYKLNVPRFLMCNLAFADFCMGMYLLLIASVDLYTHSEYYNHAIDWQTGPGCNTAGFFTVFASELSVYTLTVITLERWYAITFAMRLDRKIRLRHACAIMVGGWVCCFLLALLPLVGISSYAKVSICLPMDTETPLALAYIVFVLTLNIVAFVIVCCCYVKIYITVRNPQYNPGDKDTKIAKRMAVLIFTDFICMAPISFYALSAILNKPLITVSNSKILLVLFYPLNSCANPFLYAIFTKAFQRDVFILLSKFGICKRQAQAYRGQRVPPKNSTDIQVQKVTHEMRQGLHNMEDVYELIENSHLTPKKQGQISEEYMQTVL
# Chain of Cytochrome P450 2D6 (Homo sapiens) (P10635 whole entry, looked up): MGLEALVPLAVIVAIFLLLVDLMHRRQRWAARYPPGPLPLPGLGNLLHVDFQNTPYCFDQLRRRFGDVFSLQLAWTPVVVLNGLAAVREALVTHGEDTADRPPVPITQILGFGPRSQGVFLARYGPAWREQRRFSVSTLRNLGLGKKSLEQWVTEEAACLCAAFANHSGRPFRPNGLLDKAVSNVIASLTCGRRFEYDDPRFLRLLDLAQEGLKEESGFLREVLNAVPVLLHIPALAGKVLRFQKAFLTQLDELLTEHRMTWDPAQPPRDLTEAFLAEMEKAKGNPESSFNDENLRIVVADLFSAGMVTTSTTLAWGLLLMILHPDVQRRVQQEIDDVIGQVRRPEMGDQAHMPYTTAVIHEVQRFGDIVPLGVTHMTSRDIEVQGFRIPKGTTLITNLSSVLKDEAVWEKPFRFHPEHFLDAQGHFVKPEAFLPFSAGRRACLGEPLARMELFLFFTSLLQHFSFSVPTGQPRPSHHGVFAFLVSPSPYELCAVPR
# Chain of M-phase phosphoprotein 8 (Homo sapiens) (Q99549 whole entry, looked up): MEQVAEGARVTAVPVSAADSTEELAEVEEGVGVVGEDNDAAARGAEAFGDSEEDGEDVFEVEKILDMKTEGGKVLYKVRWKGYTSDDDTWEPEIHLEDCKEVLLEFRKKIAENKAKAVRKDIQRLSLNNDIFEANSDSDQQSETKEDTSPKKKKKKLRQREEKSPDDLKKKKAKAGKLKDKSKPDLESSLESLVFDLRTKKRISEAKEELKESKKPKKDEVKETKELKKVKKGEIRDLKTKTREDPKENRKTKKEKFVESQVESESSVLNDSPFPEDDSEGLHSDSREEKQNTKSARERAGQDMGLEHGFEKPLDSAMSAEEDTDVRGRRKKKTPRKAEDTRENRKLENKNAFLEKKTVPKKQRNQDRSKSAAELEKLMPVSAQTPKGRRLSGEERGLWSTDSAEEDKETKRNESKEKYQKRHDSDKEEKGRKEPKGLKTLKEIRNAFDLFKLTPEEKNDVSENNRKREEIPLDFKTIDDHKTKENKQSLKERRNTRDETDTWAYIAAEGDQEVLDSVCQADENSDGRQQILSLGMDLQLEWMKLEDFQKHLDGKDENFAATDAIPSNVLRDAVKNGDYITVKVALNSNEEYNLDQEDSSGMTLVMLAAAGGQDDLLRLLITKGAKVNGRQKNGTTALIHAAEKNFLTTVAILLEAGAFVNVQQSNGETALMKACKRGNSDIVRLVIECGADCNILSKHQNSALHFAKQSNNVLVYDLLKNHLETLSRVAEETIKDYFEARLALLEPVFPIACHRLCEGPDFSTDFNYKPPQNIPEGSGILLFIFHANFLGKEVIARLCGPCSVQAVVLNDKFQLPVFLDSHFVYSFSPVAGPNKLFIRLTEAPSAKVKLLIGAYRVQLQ
# Chain of Dual specificity protein kinase CLK4 (Homo sapiens) (Q9HAZ1 whole entry, looked up): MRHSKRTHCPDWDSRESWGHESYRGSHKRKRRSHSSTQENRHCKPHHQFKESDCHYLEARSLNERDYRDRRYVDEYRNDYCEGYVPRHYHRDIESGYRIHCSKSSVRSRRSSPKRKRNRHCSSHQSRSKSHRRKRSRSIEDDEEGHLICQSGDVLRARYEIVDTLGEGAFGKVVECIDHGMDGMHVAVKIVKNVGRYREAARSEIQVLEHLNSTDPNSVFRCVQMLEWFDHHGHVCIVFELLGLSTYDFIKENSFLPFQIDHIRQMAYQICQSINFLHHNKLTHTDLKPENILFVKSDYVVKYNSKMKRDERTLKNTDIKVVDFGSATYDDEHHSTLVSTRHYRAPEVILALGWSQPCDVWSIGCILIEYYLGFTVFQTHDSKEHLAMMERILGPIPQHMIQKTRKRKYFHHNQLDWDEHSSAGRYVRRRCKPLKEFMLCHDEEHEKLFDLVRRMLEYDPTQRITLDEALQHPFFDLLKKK
# Chain of DNA repair nuclease/redox regulator APEX1 (Homo sapiens) (P27695 whole entry, looked up): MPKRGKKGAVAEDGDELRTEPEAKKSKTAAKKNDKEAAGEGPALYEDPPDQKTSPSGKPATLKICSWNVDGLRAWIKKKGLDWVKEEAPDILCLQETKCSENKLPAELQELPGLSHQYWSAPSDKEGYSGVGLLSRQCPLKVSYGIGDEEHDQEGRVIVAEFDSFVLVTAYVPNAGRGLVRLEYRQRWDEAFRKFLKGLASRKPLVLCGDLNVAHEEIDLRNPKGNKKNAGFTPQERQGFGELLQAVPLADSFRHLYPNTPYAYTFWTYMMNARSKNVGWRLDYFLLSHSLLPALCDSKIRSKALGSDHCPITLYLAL
# Chain of ATP-dependent DNA helicase Q1 (Homo sapiens) (P46063 whole entry, looked up): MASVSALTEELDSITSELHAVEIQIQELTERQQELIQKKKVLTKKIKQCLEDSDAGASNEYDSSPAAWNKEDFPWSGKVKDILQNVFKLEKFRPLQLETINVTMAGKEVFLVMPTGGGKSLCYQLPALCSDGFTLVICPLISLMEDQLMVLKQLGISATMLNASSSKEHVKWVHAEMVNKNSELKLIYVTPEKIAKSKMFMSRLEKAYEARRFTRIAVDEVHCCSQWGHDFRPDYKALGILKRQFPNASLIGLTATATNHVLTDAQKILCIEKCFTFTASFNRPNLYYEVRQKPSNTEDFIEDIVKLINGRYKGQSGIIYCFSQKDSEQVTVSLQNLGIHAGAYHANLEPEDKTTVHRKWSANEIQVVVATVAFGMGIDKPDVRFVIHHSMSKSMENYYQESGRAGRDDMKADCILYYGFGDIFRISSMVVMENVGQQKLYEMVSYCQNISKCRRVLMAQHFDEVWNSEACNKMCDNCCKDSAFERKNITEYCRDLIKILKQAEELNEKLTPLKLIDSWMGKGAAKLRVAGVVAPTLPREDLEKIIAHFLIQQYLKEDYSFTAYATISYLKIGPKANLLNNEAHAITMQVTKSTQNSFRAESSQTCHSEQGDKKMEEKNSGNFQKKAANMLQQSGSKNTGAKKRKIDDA
# Chain of Transient receptor potential cation channel subfamily V member 1 (Homo sapiens) (Q8NER1 whole entry, looked up): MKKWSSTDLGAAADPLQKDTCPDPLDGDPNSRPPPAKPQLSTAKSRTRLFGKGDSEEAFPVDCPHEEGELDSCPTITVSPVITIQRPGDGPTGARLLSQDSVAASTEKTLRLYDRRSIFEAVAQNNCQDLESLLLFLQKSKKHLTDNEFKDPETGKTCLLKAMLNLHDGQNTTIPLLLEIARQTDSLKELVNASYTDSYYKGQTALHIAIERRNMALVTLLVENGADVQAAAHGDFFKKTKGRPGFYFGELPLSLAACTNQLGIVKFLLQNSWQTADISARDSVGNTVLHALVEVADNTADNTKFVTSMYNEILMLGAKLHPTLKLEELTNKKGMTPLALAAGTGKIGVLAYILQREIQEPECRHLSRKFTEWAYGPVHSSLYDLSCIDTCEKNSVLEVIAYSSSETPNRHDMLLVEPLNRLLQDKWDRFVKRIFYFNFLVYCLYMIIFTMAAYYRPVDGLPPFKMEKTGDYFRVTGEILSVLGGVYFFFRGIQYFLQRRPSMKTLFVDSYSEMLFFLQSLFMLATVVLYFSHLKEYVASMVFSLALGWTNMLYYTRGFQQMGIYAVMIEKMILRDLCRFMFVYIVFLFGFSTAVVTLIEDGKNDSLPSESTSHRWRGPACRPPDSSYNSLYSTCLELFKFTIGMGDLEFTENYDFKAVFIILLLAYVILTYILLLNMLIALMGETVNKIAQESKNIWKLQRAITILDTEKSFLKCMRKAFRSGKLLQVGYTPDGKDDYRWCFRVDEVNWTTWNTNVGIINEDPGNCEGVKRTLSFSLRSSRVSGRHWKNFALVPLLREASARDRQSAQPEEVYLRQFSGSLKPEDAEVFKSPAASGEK
structure (smiles),measurement,setting,value
COc1ccccc1-c1nc(N(C)C)c2ccccc2n1,Potency,[1],3.16 µM (active)
same,Potency,[2],inactive
same,Potency,[3],inactive
same,Potency,[4],inactive
O=C1C=CC2=C3c4cc(O)c(O)cc4CC3(O)COC2=C1O (configuration not stated),outcome,[5],inactive
Nc1ncnc2c1ncn2[C@@H]1O[C@H](COP(=O)(O)OP(=O)(O)OP(=O)(O)OP(=O)(O)OC[C@@H]2O[C@H](n3cnc4c(N)ncnc43)[C@@H](O)[C@@H]2O)[C@H](O)[C@H]1O,outcome,[6],inactive
same,Potency,[7],inactive
same,outcome,[8],inactive
same,Potency,[9],inactive
same,Potency,[10],inactive
same,outcome,[11],inactive
same,outcome,[12],inactive
same,activation,[13],13.9%
CN1CCN(c2ncc3nc(-c4cccc(C#N)c4)c(=O)n(C[C@H]4CCCO4)c3n2)CC1,Potency,[1],inactive
same,Potency,[14],inactive
same,Potency,[2],inactive
same,Potency,[3],inactive
same,Potency,[4],inactive
COc1cc2c3cc1Oc1c(OC)c(OC)cc4c1[C@@H](Cc1ccc(O)c(c1)Oc1ccc(cc1)C[C@@H]3N(C)CC2)N(C)CC4,Potency,[15],inactive
same,Potency,[1],inactive
same,Potency,[14],inactive
same,outcome,[5],inactive
CN1CCc2c(cc(O)c(O)c2Cl)C(c2cccc(Cl)c2)C1 (configuration not stated),outcome,[6],inactive
same,Potency,[16],5.01 µM (active)
same,Potency,[17],5.01 µM (active)
same,Potency,[18],3.55 µM (active)
same,Potency,[7],11.2 µM (active)
same,outcome,[8],inactive
same,Potency,[9],18.5 µM (active)
same,Potency,[10],39.8 µM (active)
same,outcome,[11],inactive
same,outcome,[12],inactive
same,activation,[13],0.0625%
CCCC1O[C@@H]2C[C@H]3[C@@H]4CCC5=CC(=O)C=C[C@]5(C)C4[C@@H](O)C[C@]3(C)[C@]2(C(=O)CO)O1 (some centres not stated),outcome,[6],inactive
same,Potency,[16],2.24 µM (active)
same,Potency,[17],3.16 µM (active)
same,Potency,[18],2.51 µM (active)
same,Potency,[7],5.01 µM (active)
same,outcome,[8],inactive
same,Potency,[9],2.94 µM (active)
same,Potency,[10],inactive
same,outcome,[11],inactive
same,activation,[13],2.06%
CN1CCN(c2ncc3nc(-c4cn(C)c5ccccc45)c(=O)n(C)c3n2)CC1,Potency,[2],inactive
same,Potency,[3],inactive
same,Potency,[4],inactive
COCCn1c(=O)c(-c2cccc(C#N)c2)nc2cnc(N3CCN(C)CC3)nc21,Potency,[2],inactive
same,Potency,[3],inactive
same,Potency,[4],inactive
COc1ccc(-c2nc3cnc(N4CCN(C)CC4)nc3n(C3CC3)c2=O)cc1,Potency,[2],inactive
same,Potency,[3],inactive
same,Potency,[4],inactive
NC(=NCc1ccc(Cl)c(Cl)c1)NC(=O)c1nc(Cl)c(N)nc1N,outcome,[6],inactive
same,Potency,[16],0.562 µM (active)
same,Potency,[17],0.891 µM (active)
same,Potency,[18],0.282 µM (active)
same,Potency,[7],1.58 µM (active)
same,outcome,[8],inactive
same,Potency,[9],0.586 µM (active)
same,Potency,[10],50.1 µM (active)
same,outcome,[12],inactive
same,activation,[13],4.94%
CC#C[C@]1(O)CC[C@H]2C3CCC4=CC(=O)CCC4=C3[C@@H](c3ccc(N(C)C)cc3)C[C@@]21C (some centres not stated),outcome,[6],inactive
same,Potency,[16],3.98 µM (active)
same,Potency,[17],11.2 µM (active)
same,Potency,[18],10 µM (active)
same,outcome,[8],inactive
same,Potency,[9],11.7 µM (active)
same,Potency,[10],15.8 µM (active)
same,outcome,[11],inactive
same,outcome,[12],inactive
same,activation,[13],28.5%
